Compound activity (PubChem)
L3MBTL1 inh: inhibitors of human L3MBTL1; Q9Y468; AlphaScreen L3MBTL1–H3K9me1 peptide binding; Potency, µM (doses to about 57.1 µM), inactives show at the highest dose activity, negative = inhibition, most hits filed as inhibitors; 230,000 compounds, 0.66% hits; AID 485360; further: on the % scale 0 is the no-effect control and ±100 the full control effect; nearly all actives have a fitted effect of over 60% in size
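Read-out is AlphaScreen signal from streptavidin donor and nickel chelate acceptor beads (10 ug/mL final each) bridging L3MBTL1 (50 nM) and biotinylated K9-monomethylated H3(1-15) peptide (75 nM), after 30 min compound exposure at room temperature.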
G9a inh: inhibitors of human histone lysine methyltransferase G9a | Q96KQ7 | G9a H3K9 monomethylation, AlphaScreen, 2 h | Potency, µM (series often up to 102 µM), for inactives: at the top dose activity, negative = inhibition, most hits filed as inhibitors | 350,000 compounds, 8.8% hits; further: on the % scale 0 is the no-effect control and ±100 the full control effect; nearly all actives have a fitted effect of over 75% in size
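G9a (20 nM) was preincubated 15 min with compound, then reacted 2 h at room temperature with 500 nM biotin-H3K9 peptide and 20 µM SAM. Monomethyl-H3K9 detected by AlphaScreen using anti-H3K9me1 antibody.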
HP1b chromo inh: inhibitors of HP1-beta chromodomain binding to methylated histone tails; P83916; AlphaScreen HP1-beta / biotin-H3K9me3 peptide binding; Potency, µM (highest dose often 114 µM), without a hit: at the highest dose activity change, negative = inhibition, most hits filed as inhibitors; 390,000 compounds, 0.56% hits; AID 540317; further: nearly all actives have a fitted effect of over 70% in size
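Compound inhibition of the preformed complex between 50 nM HP1-beta and 50 nM biotinylated H3K9me3 peptide was read by AlphaScreen. Buffer was PBS pH 7.4 with 0.01% Tween-20. Incubations ran 30 min at room temperature, with 10 ug/mL donor/acceptor beads.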
Sfp PPTase inh: inhibitors of Bacillus subtilis Sfp phosphopantetheinyl transferase. Biochemical Sfp PPTase activity, qHTS. AID 1490. 310,000 compounds, 3.5% hits. Potency, µM, without a hit: largest response in the series, negative = inhibition, hits mostly inhibitors;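 further: the enzyme is Sfp with the accession as filed and its product quenches rhodamine fluorescence; 0% = enzyme reaction without inhibitor and -100% = no enzyme wells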
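With Hepes-Na pH 7.6 buffer containing 10 mM MgCl2, Sfp (15 nM) modified BHQ-2-YbbR (12.5 uM) using rhodamine-CoA (5 uM). Two reads 30 minutes apart at 525/598 nm yielded each well's rate.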
BAZ2B inh: blocks human BAZ2B; AID 504333; AlphaScreen BAZ2B-H3K14Ac peptide displacement; Potency, µM (series often up to 114 µM), inactives show at the highest dose activity change, negative = inhibition, hits mostly inhibitors; 360,000 compounds, 4.4% hits; further: on the % scale 0 is the no-effect control and ±100 the full control effect; nearly all actives have a fitted effect of over 60% in size
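Protein-peptide AlphaScreen: BAZ2B 50 nM, b-H3K14Ac 50 nM, 1x PBS pH 7.4 + 0.01% Tween-20. Preincubation 30 min RT; cpd 30 min RT (top 110 uM); beads 20 min RT, light-protected.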
JMJD2A Tudor inh: blocks the human JMJD2A Tudor domain; Potency, µM (doses to about 114 µM), for inactives: at the highest dose activity change, negative = inhibition, usual class: inhibitors; AID 504339; AlphaScreen JMJD2A-Tudor / H3K4me3 peptide binding; 390,000 compounds, 4.4% hits; further: on the % scale 0 is the no-effect control and ±100 the full control effect; nearly all actives have a fitted effect of over 50% in size
Target sequence (O75164 whole entry, looked up, the tested form may be a part): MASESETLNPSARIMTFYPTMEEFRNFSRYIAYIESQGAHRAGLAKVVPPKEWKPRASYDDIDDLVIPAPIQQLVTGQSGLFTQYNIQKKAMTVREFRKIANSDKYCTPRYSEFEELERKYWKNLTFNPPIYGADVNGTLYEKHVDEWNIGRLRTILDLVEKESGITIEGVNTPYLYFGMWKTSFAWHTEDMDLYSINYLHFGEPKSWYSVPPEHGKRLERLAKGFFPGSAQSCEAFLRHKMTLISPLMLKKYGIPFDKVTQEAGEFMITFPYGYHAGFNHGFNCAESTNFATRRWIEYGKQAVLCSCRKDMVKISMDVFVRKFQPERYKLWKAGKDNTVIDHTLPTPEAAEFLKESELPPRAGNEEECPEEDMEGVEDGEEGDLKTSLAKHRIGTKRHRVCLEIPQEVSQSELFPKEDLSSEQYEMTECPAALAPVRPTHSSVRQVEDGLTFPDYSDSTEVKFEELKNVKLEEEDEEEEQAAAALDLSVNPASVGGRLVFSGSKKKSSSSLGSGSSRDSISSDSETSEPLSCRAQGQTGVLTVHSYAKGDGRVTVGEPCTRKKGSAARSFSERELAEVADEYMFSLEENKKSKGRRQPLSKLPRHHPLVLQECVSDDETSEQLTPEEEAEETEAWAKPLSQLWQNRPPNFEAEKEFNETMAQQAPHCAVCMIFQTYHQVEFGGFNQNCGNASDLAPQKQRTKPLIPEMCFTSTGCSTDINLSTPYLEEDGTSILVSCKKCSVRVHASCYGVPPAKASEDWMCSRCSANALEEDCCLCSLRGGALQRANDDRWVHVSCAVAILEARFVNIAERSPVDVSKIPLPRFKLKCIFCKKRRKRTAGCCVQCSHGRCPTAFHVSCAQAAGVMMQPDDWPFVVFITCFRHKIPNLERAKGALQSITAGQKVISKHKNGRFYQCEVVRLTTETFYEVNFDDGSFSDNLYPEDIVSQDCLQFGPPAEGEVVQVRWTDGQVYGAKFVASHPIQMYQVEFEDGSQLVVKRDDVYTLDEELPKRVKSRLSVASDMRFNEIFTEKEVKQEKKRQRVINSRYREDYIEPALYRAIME
* marks the source's active call; other numbers are inactive results; ? = inconclusive; nt = no result given; ! = not active in a repeat; [ ] = another dose, or the depositor's remark. In the library only some 12% were active in any assay of this set; here they are far more common. The call rests on the fitted dose curve; in most records, active means well fitted curve in the direction sought with a large enough effect; inconclusive means small, poorly fitted or top-dose-only effect, or another doubt; inactive means no such curve, though single readings can be large; an effect the other way counts as inactive or inconclusive. Potency means the concentration at half of the fitted maximal effect.

SMILES	L3MBTL1 inh	G9a inh	HP1b chromo inh	Sfp PPTase inh	BAZ2B inh	JMJD2A Tudor inh
CCOC(=O)N1CCN(c2nc(-c3ccc(F)cc3)cs2)CC1	-12.5%	-6.7%[12.7 µM]	10.6%	-0.7%	-28.4%	-21.1%
Cc1ccc(CNC(=O)c2ccc(N3CCc4ccccc43)c([N+](=O)[O-])c2)cc1	?	8.91µM*	31.6µM*	23.6%	10µM*	8.91µM*
CCN1C(=NCC(C)C)N[C@@H](c2cccc(F)c2)C(C(=O)OC)=C1C	4.5%	39.8µM*!	46.1%	0.7%	?	?
S=c1[nH]nc(COc2ccc3c(c2)OCO3)n1-c1ccccc1	10.5%[11.4 µM]	0.708µM*	3.2%	39.8µM*	-34.3%	39.8µM*
CN(C)/C=C1\NC(=S)N(c2ccccc2)C1=O	5.4%	7.94µM*	-26.5%	50.1µM*	-16.4%	35.5µM*
CC(=O)Nc1ccc(NCc2ccc(-c3ccccc3)cc2)cc1	nt	nt	7.0%	nt	nt	-24.0%
CCCCNS(=O)(=O)c1ccc2nc(SCC(N)=O)[nH]c2c1	0.3%	-2.0%	6.7%[57 µM]	25.0%	-10.7%	-15.5%
COc1cccc(CN2CCC(C(=O)Nc3ccc(-c4cccc(C)c4)cc3)CC2)c1O	-3.1%	20µM*	-4.4%	?	?	?
O=C(/C=C/c1ccc(O)c(O)c1)O[C@H](Cc1ccc(O)c(O)c1)C(=O)O	nt	?	nt	50.1µM*	3.55µM*	nt
CON(C)S(=O)(=O)c1ccc2c(c1)N(Cc1ccc(C)cc1)C(=O)C1CCCN21 (stereo unspecified)	0.1%	25.1µM*	38.0%	8.9%	-22.4%	-17.5%
O=C1C=CC(=O)N1c1ccc(OC(F)F)cc1	-2.4%	1.41µM*	20µM*	?	?	15.8µM*
CCN(CC)S(=O)(=O)c1ccc2c(c1)nc(SCC(=O)N(C)C1CCS(=O)(=O)C1)n2CC (stereo unspecified)	9.8%	?	-2.1%	nt	-20.8%	-16.5%
NC1=NC(=O)/C(=C\c2ccc(O)c([N+](=O)[O-])c2)S1	0.4%	?	-14.5%	2.1%	-30.7%	-15.5%
CCCCn1c(N)c(N(CCC(C)C)C(=O)c2ccc3c(c2)OCCO3)c(=O)[nH]c1=O	8.3%	-0.3%	33.4%	nt	-5.6%	-2.1%
CCCCN(C(=S)Nc1cccc(SC)c1)C1CCN(C(C)=O)CC1	nt	14.1%[59 µM]	35.5%	-20.1%	-23.5%	-2.8%
CNC(=S)NNC(=O)COc1ccccc1C	-5.4%	31.6µM*	38.0%	-3.4%	-35.4%	20µM*
